Data reported in PubChem BioAssay AID1224860 (National Center for Advancing Translational Sciences (NCATS), 2016).
Results filed as inconclusive are left out. Values without a mark were called inactive. Active and inactive are the calls of the source. Calls come from the whole dose curve; as a rule, active = well fitted cell-killing curve with a large enough effect; inconclusive = small, poorly fitted or top-dose-only effect; inactive = flat fitted curve, though single readings scatter.

assay: Compound cytotoxicity measured by an ATP content assay as a counter-screen for lead compounds in human iPSC derived neural progenitor cells (hNPCs); settings: human iPSC-derived NPC viability, ATP luminescence; series mostly up to 46.1 µM; activity, negative = cytotoxicity: at the top concentration
Procedure, shortened: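 hNPCs (human iPSC-derived) seeded 16–20 h, then exposed to compound for 6, 24 or 72 h at 37 C. ATP-content luminescence read after 10 min at room temperature; cytotoxicity expressed as percent inhibition of viability.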

For `CN1CCN(c2cc3c(nn2)Oc2ccccc2N3C)CC1`, which “activity, negative = cytotoxicity” value is on record?
The value was 1.81% [at 23.8 µM].

For `C[C@H](NC(=O)C(=O)Nc1ccccc1C(C)(C)C)C(=O)N[C@@H](CC(=O)O)C(=O)COc1c(F)c(F)cc(F)c1F`, which “activity, negative = cytotoxicity” value is on record?
Its value is -0.979%.

With `O=C(O)[C@@H](c1ccc(OCc2ccc3ccccc3n2)cc1)C1CCCC1` as the compound, how does the “activity, negative = cytotoxicity” value read?
Its value is 1.28%.

Which “activity, negative = cytotoxicity” value does the source give for `O=C(OCc1ccccc1)c1ccc(O)cc1` here?
The value was -20.5%.

Which “activity, negative = cytotoxicity” value does the source give for `CNC1[C@H](O)C(O[C@@H]2C(O)C(O[C@H]3O[C@H]([C@@H](C)NC)CC[C@H]3N)[C@@H](N)C[C@H]2N)OC[C@]1(C)O` (stereo partly specified) here?
The value was 2.79%.

For `Oc1ccc(/C=C/c2cc(O)cc(O)c2)cc1`, which Potency is on record?
The Potency was 9.75 µM (active).

For `CC(C)OC(=O)CCCC=CC[C@@H]1[C@H](C=C[C@@H](O)COc2cccc(C(F)(F)F)c2)[C@H](O)C[C@@H]1O`, which “activity, negative = cytotoxicity” value is on record?
Its value is -18.9%.

Which Potency does the source give for `NC(=O)c1cccc2[nH]c(-c3ccc([C@H]4CCCN4)cc3F)nc12` here?
Its Potency is 4.35 µM (active).

With `O=C1C(Cl)=C(NCCN2CCOCC2)C(=O)c2ncccc21` as the compound, how does the Potency read?
The Potency was 1.73 µM (active).

For `COc1ccc(-c2cc(=O)c3c(O)cc(O)cc3o2)cc1O`, which “activity, negative = cytotoxicity” value is on record?
The value was -5.38%.

Which “activity, negative = cytotoxicity” value does the source give for `Nc1ccc(O)c(C(=O)O)c1` here?
The value was -2.85%.

Which Potency does the source give for `O=C(Nc1cc2cc[nH]c2cn1)c1ccccc1` here?
Its Potency is 0.346 µM (active).

With `Cc1[nH]c(C=C2C(=O)Nc3ccccc32)c(C)c1CCC(=O)O` as the compound, how does the “activity, negative = cytotoxicity” value read?
Its value is 5.02%.

For `Cc1cccc(C#Cc2ccccc2)n1`, which Potency is on record?
Its Potency is 9.75 µM (active).

For `COc1cc(NC(C)CCCN)c2ncccc2c1` (stereo unspecified), which “activity, negative = cytotoxicity” value is on record?
Its value is 5.35%.

Which “activity, negative = cytotoxicity” value does the source give for `CN(C)CCCSc1ccccc1NC(=O)/C=C/c1ccccc1` here?
Its value is -14.6%.

For `O=c1cc(-c2ccccc2)oc2cc(O)cc(O)c12`, which “activity, negative = cytotoxicity” value is on record?
Its value is -13.1%.

With `NC(N)=NN=C(/C=C/c1ccc([N+](=O)[O-])o1)/C=C/c1ccc([N+](=O)[O-])o1` as the compound, how does the Potency read?
The Potency was 1.95 µM (active).

With `Oc1cc(O)cc(/C=C/c2ccc(O)c(O)c2)c1` as the compound, how does the Potency read?
Its Potency is 7.74 µM (active).

For `CO[C@H]1C(=O)[C@]2(C)[C@@H](OC)C[C@H]3OC[C@@]3(OC(C)=O)[C@H]2[C@H](OC(=O)c2ccccc2)[C@]2(O)C[C@H](OC(=O)[C@H](O)[C@@H](NC(=O)OC(C)(C)C)c3ccccc3)C(C)=C1C2(C)C`, which “activity, negative = cytotoxicity” value is on record?
The value was -11.3%.

Which “activity, negative = cytotoxicity” value does the source give for `CCCCCCOc1ccccc1C(N)=O` here?
Its value is 16.5%.

With `N#C/C(=C\c1ccc(O)c(O)c1)C(=O)Nc1ccccc1` as the compound, how does the “activity, negative = cytotoxicity” value read?
Its value is -10.4%.

With `O=c1[nH]nc(Sc2ncc([N+](=O)[O-])s2)n1-c1ccc2c(c1)OCCO2` as the compound, how does the Potency read?
The Potency was 1.73 µM (active).

For `CN1CC(=O)N/C1=N/C(=O)Nc1cccc(Cl)c1`, which “activity, negative = cytotoxicity” value is on record?
Its value is -7.62%.

For `CCCS(=O)c1ccc2nc(NC(=O)OC)[nH]c2c1` (stereo unspecified), which “activity, negative = cytotoxicity” value is on record?
Its value is -9.42%.

For `CC(=O)Nc1ccc([C@H](C)C(=O)Nc2ncc(C(C)C)s2)cc1`, which “activity, negative = cytotoxicity” value is on record?
Its value is -9.01%.

Which “activity, negative = cytotoxicity” value does the source give for `Cc1cc(O)c2c(c1)C(=O)c1cc(O)cc(O)c1C2=O` here?
The value was -12.6%.

For `O=C(c1ccccc1)c1ccc2n1CCC2C(=O)O` (stereo unspecified), which “activity, negative = cytotoxicity” value is on record?
The value was 6.4%.

Which “activity, negative = cytotoxicity” value does the source give for `CN1CC(=O)N2C(Cc3c([nH]c4ccccc34)[C@H]2c2ccc3c(c2)OCO3)C1=O` (stereo partly specified) here?
The value was -8.64%.

Which “activity, negative = cytotoxicity” value does the source give for `CC(C(=O)O)c1ccc2c(c1)[nH]c1ccc(Cl)cc12` (stereo unspecified) here?
Its value is 16%.

For `C=CCCCCCCCCC(=O)O`, which “activity, negative = cytotoxicity” value is on record?
Its value is 2.42%.
